Experiment in all cases: NCI-60 one-dose screen, 48 h (100 = growth as untreated, 0 = no growth, -100 = all killed)
What all share (conditions): 10 µM unless noted

Test [1] deals with RPMI-8226 leukemia.
The test system of test [2] is OVCAR-8 ovarian.
Test [3] has as its system OVCAR-5 ovarian.
For test [4], the system named is OVCAR-4 ovarian.
Test [5] has as its system SK-OV-3 ovarian.
Test [6] has as its system IGROV1 ovarian.
Test [7] concerns OVCAR-3 ovarian.
For test [8], the system named is HS 578T breast.
For test [9], the system named is NCI/ADR-RES ovarian.
Test [10] concerns T-47D breast.
The test system of test [11] is BT-549 breast.
Test [12] deals with MDA-MB-435 melanoma.
The test system of test [13] is SW-620 colon.
The test system of test [14] is MCF7 breast.
Test [15] deals with HCT-116 colon.
For test [16], the system named is HCC-2998 colon.
For test [17], the system named is KM12 colon.

Compounds without any hit were thinned out: in the full panel of roughly 83,000, 20% have a hit.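 Note: values are percent growth. 100 is the growth of untreated cells, values between 100 and 0 indicate rising inhibition; between -100 and 0 indicates cell death.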 Unmarked numbers belong to inactive results. Activity calls are given as the source filed them. How the source made its calls: active means growth percent below 10; inactive means the rest.

With `COC(=O)c1ccc2nc(-c3cc4ccccc4n3C)n(CCCCOc3cc4c(cc3OC)C(=O)N3CCC[C@H]3C=N4)c2c1`, the growth is -32.9% (active) in [1]; 16.5% in test [2]; -1.18% (active) in test [3]; -24% (active) in test [4]; 30.1% in test [5]; -68.2% (active) in [6]. Further, the growth in test [7] was -40.2% (active); in test [8], -62.5% (active); in [9] it was 29.5%; in test [10], 4.1% (active); in test [11], -53.6% (active); in [12], -88.6% (active). In addition, the growth in test [13] was -23% (active); in test [14], 2.44% (active); in test [15] it was 8.52% (active); in test [16] it was -17.6% (active); in test [17] it was -29.2% (active).

Take `NC(=O)c1c(NC(=O)c2ccc(OCC3CCCO3)cc2)sc2c1CCCC2` (stereo unspecified): the growth in test [1] is 83.7%; in [2] it was 104%; in [3], 101%; in test [4] it was 115%; in [5], 119%; in [6] it was -23.3% (active). In addition, the growth in [7] is 108%; in test [8], -24.5% (active); in test [9], 97.1%; in test [10], 80.5%; in test [11], 101%; in test [12], 95.8%. Moreover, the growth in test [13] is 110%; in test [14], 101%; in [15] it was 90%; in test [16] it was 113%; in [17], 66.9%.

For `Cc1cc2c(c(=O)o1)C(c1ccc(OC(=O)N3CCOCC3)cc1)C(C#N)=C(N)O2` (stereo unspecified), the growth was 109% in test [1]; 104% in test [2]; 98.9% in test [3]; 109% in [4]; 101% in test [5]; 107% in test [6]. Besides, the growth in test [7] was 109%; in test [8] it was 116%; in test [9], 105%; in test [10], 102%; in test [11], 104%; in test [12], 105%. In addition, the growth is 108% in test [13]; 98% in [14]; 104% in [15]; 99.4% in test [16]; 105% in test [17].

For the compound `C#CCC1(c2ccc(F)c(F)c2)NS(=O)(=O)c2ccccc21` (stereo unspecified), the growth in test [1] was 109%; in [2], 93.9%; in [3], 107%; in test [4], 105%; in test [5], 96.9%; in test [6], 94.3%. In addition, the growth is 109% in test [7]; 101% in [8]; 103% in [9]; 85.4% in test [10]; 110% in [11]; 107% in test [12]. Besides, the growth was 108% in test [13]; 94.1% in [14]; 95.5% in test [15]; 102% in test [16]; 102% in test [17].

On to `C=CCOc1ccc(/C(O)=C2\C(=O)C(=O)N(c3nccs3)C2c2ccccc2F)cc1` (stereo unspecified), for which the growth is 136% in test [1]; 102% in test [2]; 122% in test [3]; 81.3% in test [4]; 109% in test [5]; 3.7% (active) in [6]. Moreover, the growth in test [7] is 93.5%; in [8] it was 104%; in test [9], 119%; in test [10] it was 100%; in test [11] it was 113%; in test [12], 94%. Besides, the growth in [13] is 103%; in test [14], 112%; in [15], 95.4%; in test [16], 107%; in [17], 89.4%.

As for `CCN(CC)CCCC(C)N=c1cc(Nc2cc(=NC(C)CCCN(CC)CC)c3cc(OC)ccc3o2)oc2ccc(OC)cc12` (stereo unspecified), the growth in test [1] was -38.3% (active); in test [2] it was -1.52% (active); in test [3], -28.3% (active); in [4], -48.8% (active); in test [5] it was 7.55% (active); in test [6] it was -5.22% (active). Also, the growth is -20.8% (active) in [7]; 27.5% in [8]; 3.48% (active) in [9]; 25.8% in [10]; -69.4% (active) in [11]; -87.4% (active) in test [12]. Moreover, the growth was -2.14% (active) in [13]; -26.8% (active) in test [14]; -21.2% (active) in [15]; -88.9% (active) in test [16]; -4.99% (active) in test [17].

For the compound `Cc1nc2scc(-c3ccccc3)n2c(=O)c1CCO`, the growth in test [1] is 102%; in test [2], 109%; in test [3], 109%; in [4], 93.8%; in test [5], 105%; in [6], 98.1%. Also, the growth was 100% in [7]; 95% in [8]; 112% in test [9]; 99.6% in [10]; 116% in test [11]; 103% in [12]. For the same compound, the growth in test [13] is 101%; in test [14] it was 88.9%; in test [15], 101%; in test [16], 112%; in test [17], 103%.

Take `COc1ccc(/C=N/NC(=O)Cn2c(Cc3cccc4ccccc34)nc3ccccc32)cc1`: the growth in test [1] was 88.3%; in test [2], 93.7%; in test [3], 96%; in test [4], 104%; in [5], 106%; in test [6], 108%. For the same compound, the growth was 101% in test [7]; 95.8% in [8]; 93.6% in [9]; 85.8% in test [10]; 107% in [11]; 103% in test [12]. In addition, the growth in test [13] is 109%; in test [14] it was 92.4%; in test [15], 100%; in test [16], 107%; in test [17], 98%.

(Values after PubChem BioAssay (NCI).)
